Laboratory results published in the supplement of paper PMC6992640.
± gives the standard deviation of the averaged measurements.

Legend:
Assay in all cases: cell viability (% of vehicle); higher = less cytotoxic
Settings in all cases: 10 µM; 72 h
[1] = tested on: HCI01 (cells of a triple-negative basal-like breast cancer xenograft)
[2] = tested on: HCI03 (cells of an ER-positive luminal breast cancer xenograft)
[3] = tested on: HCI09 (cells of a triple-negative luminal androgen receptor type breast cancer xenograft)
[4] = tested on: HCI11 (cells of an ER-positive luminal breast cancer xenograft)
[5] = tested on: HCI13 (cells of an ER-positive luminal breast cancer xenograft)
[6] = tested on: HCI16 (cells of a triple-negative basal-like breast cancer xenograft)
[7] = tested on: UCD52 (cells of a triple-negative basal-like breast cancer xenograft)
[8] = tested on: WHIM2 (cells of a triple-negative basal-like breast cancer xenograft)
[9] = tested on: WHIM30 (cells of a triple-negative basal-like breast cancer xenograft)
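Also: PDX cells carrying CMV promoter-driven luciferase, viability read as total photon flux per second by IVIS imaging following D-luciferin, vehicle control 0.1% DMSO.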

SMILES | cell viability [1] | cell viability [2] | cell viability [3] | cell viability [4] | cell viability [5] | cell viability [6] | cell viability [7] | cell viability [8] | cell viability [9]
N=C(N)c1ccc(OCCCCCOc2ccc(C(=N)N)cc2)cc1.O=S(=O)(O)CCO.O=S(=O)(O)CCO [Pentamidine isethionate] | 98.1 ± 3.2 | 104 | 27.495 ± 0.0084 | 74.7 | 180 ± 61 | 87.7 | 91.2 ± 2.3 | 85.2 ± 19 | 113 ± 7.6
COC(=O)Nc1nc2ccc(C(=O)c3ccc(F)cc3)cc2[nH]1 [Flubendazole] | 104 ± 3.6 | 103 | 103 ± 2.5 | 81.8 | 102 ± 8.7 | 140 | 80.3 ± 3.1 | 139 ± 36 | 106.1 ± 0.14
CC(CCC(=O)O)C1CCC2C3CCC4CC(O)CCC4(C)C3CC(O)C12C (stereo unspecified) [Deoxycholic acid] | 119 ± 25 | 143 | 107 ± 23 | 103 | 107.1 ± 0.2 | 87.1 | 112 ± 3.8 | 104 ± 19 | 91.5 ± 0.73
CC(C)Cc1ccc(C(C)C(=O)O)cc1 (stereo unspecified) [Ibuprofen] | 124 ± 28 | 115 | 110 ± 24 | 104 | 133 ± 7.1 | 90.2 | 88.9 ± 4.3 | 102 ± 13 | 104 ± 4.4
CC(=O)SC1CC2=CC(=O)CCC2(C)C2CCC3(C)C(CCC34CCC(=O)O4)C12 (stereo unspecified) [Spironolactone] | 109 ± 2.6 | 114 | 73.8 ± 9.1 | 110 | 75.9 ± 6.1 | 64.2 | 79.7 ± 14 | 88.8 ± 8.7 | 113 ± 10
OC[C@@H](O)[C@@H](O)[C@H](O)[C@@H](O)CO [D-Sorbitol] | 96 ± 11 | 118 | 107 ± 21 | 91.5 | 109 ± 4.5 | 120 | 96.3 ± 8 | 103 ± 2.6 | 120 ± 21
CN1CCN(c2nc(C3=C(c4c[nH]c5ccccc45)C(=O)NC3=O)c3ccccc3n2)CC1 [Sotrastaurin (AEB071)] | 134 ± 40 | 102 | 173 ± 34 | 136 | 109 ± 1.9 | 111 | 63.9 ± 1.5 | 195 ± 10 | 111 ± 6.1
O=c1ccn(C2OC(CO)C(O)C2O)c(=O)[nH]1 (stereo unspecified) [Uridine] | 106 ± 10 | 115 | 100.8 ± 0.17 | 100 | 103 ± 21 | 104 | 85.6 ± 2.8 | 89.7 ± 4.7 | 131 ± 9.8
CC(C)OC(=O)C(C)(C)Oc1ccc(C(=O)c2ccc(Cl)cc2)cc1 [Fenofibrate] | 108 ± 18 | 106 | 93.6 ± 4.2 | 92.1 | 87.5 ± 35 | 135 | 89.1 ± 14 | 109 ± 1.6 | 137 ± 9.3
Cc1[nH]c(C=C2C(=O)Nc3ccccc32)c(C)c1CCC(=O)O [TSU-68 (SU6668,Orantinib)] | 79.2 ± 19 | 116 | 90.8 ± 25 | 106 | 60.8 ± 6.6 | 111 | 123 ± 18 | 60.9 ± 4.7 | 112 ± 13
CC(O)C1C(=O)N2C(C(=O)O)=C(SC3CNC(C(=O)N(C)C)C3)C(C)C12.O.O.O (stereo unspecified) [Meropenem trihydrate] | 104 ± 8.7 | 81.8 | 127 ± 32 | 92.4 | 95 ± 0.96 | 96.2 | 89.6 ± 5.1 | 99.4 ± 7.5 | 78.309 ± 0.071
CC(O)C1C(=O)N2C(C(=O)O)=C(SC3CNC(CNS(N)(=O)=O)C3)C(C)C12 (stereo unspecified) [Doripenem] | 91.4 ± 3.9 | 103 | 143 ± 73 | 106 | 99.2 ± 19 | 85.2 | 82.7 ± 7.5 | 93.3 ± 19 | 90.3 ± 15
CC(C)(Sc1cc(C(C)(C)C)c(O)c(C(C)(C)C)c1)Sc1cc(C(C)(C)C)c(O)c(C(C)(C)C)c1 [Probucol] | 83.1 ± 22 | 129 | 116 ± 8.1 | 89.7 | 94.85 ± 0.74 | 103 | 93.68 ± 0.28 | 90.5 ± 23 | 113 ± 1.5
Nc1ccn(C2OC(CO)C(O)C2(F)F)c(=O)n1 (stereo unspecified) [Gemcitabine] | 70.3 ± 11 | 95.9 | 75.1 ± 9.5 | 112 | 118 ± 5.3 | 64.7 | 100.6 ± 0.62 | 78.9 ± 22 | 119 ± 12
CC12CCC3c4ccc(O)cc4CCC3C1CC(O)C2O (stereo unspecified) [Estriol] | 132 ± 20 | 118 | 125 ± 36 | 91.7 | 152 ± 25 | 152 | 105 ± 16 | 98.4 ± 8.9 | 150 ± 11
C#C[C@]1(O)CC[C@H]2[C@@H]3CCC4=CCCC[C@@H]4[C@H]3C(=C)C[C@@]21CC [Desogestrel] | 94.9 ± 2.5 | 146 | 81 ± 11 | 87.2 | 41.5 ± 5.2 | 97.5 | 74.4 ± 2 | 64.2 ± 39 | 71.8 ± 53
Clc1ccc2c(c1)CCc1cccnc1C2=C1CCNCC1 [Desloratadine] | 164 ± 55 | 143 | 99.6 ± 1.5 | 77.5 | 128 ± 19 | 128 | 67.2 ± 9.1 | 69.5 ± 16 | 102 ± 7.8
CCC1OC(=O)C(C)C(OC2CC(C)(OC)C(O)C(C)O2)C(C)C(OC2OC(C)CC(N(C)C)C2O)C(C)(O)CC(C)C(=O)C(C)C(O)C1(C)O (stereo unspecified) [Erythromycin] | 106 ± 13 | 101 | 96.7 ± 12 | 92.7 | 77.2 ± 9.7 | 113 | 95 ± 17 | 118 ± 36 | 167.6 ± 0.38
CCCCC(=O)N(Cc1ccc(-c2ccccc2-c2nnn[nH]2)cc1)[C@H](C(=O)O)C(C)C.CCOC(=O)[C@H](C)C[C@@H](Cc1ccc(-c2ccccc2)cc1)NC(=O)CCC(=O)O | 98.1 ± 17 | 141 | 95.6 ± 18 | 92.9 | 87.9 ± 5.7 | 112 | 95.1 ± 8.6 | 93.4 ± 8.2 | 131 ± 11
